# Data published in publication PMC12864922, “TDP-43 directly inhibits mRNA accumulation in neurites through modulation of mRNA stability”.
# Over roughly 9,900 sequences, “r (bound/input frequency ratio)” has its median near 0.7; the highest 2% begin near 6.5. For the sample, the highest values were picked, then their nearest neighbours and some sequences at random.
# B1: ENSMUSG00000061578.1485|Ksr2 (ssRNA)
# RNA: GGGAGUUCUACAGUCCGACGAUCGCUUCGAUAUCCGCAUGCUAUGCAUAGGCAAGUAGAUGAAUGAAUAUGUGGGUAGAAGGGUGAGUGGGUGGAUGAAUGGAUGGAUAGGUUGGUAGGUUAAUGUAUUCGUGGAUGGGUGAAUGGAUGGAUGGAUAGAUAGAUGGGAAGGUGGAUGGACAGAUGGAUGGAUGGAUAGAUAGAUGGACAGGUGGUUGGUGGAUAAAUGAGUGAAUGAUUAUGUUGAUAGAUAUGUGGGUAGGCUGAAUGGGUGAAUGGAUAGAUCGAUGACUGGAUGGAGGGUCUCUUGCGGUCGCACUAGUGUGGAAUUCUCGGGUGUCAAGG
# B2: ENSMUSG00000061578.1478|Ksr2 (ssRNA)
# RNA: GGGAGUUCUACAGUCCGACGAUCGCUUCGAUAUCCGCAUGCUAGAUUUGUGAAUGAAUGGAUGAAUGGAUGGGUAGGUGGGUGGAUGCAUAGGCAAGUAGAUGAAUGAAUAUGUGGGUAGAAGGGUGAGUGGGUGGAUGAAUGGAUGGAUAGGUUGGUAGGUUAAUGUAUUCGUGGAUGGGUGAAUGGAUGGAUGGAUAGAUAGAUGGGAAGGUGGAUGGACAGAUGGAUGGAUGGAUAGAUAGAUGGACAGGUGGUUGGUGGAUAAAUGAGUGAAUGAUUAUGUUGAUAGAUAUGUGGGUAGCUCUUGCGGUCGCACUAGUGUGGAAUUCUCGGGUGUCAAGG
# B3: ENSMUSG00000061578.1481|Ksr2 (ssRNA)
# RNA: GGGAGUUCUACAGUCCGACGAUCGCUUCGAUAUCCGCAUGCUAUGAAUGGAUGGGUAGGUGGGUGGAUGCAUAGGCAAGUAGAUGAAUGAAUAUGUGGGUAGAAGGGUGAGUGGGUGGAUGAAUGGAUGGAUAGGUUGGUAGGUUAAUGUAUUCGUGGAUGGGUGAAUGGAUGGAUGGAUAGAUAGAUGGGAAGGUGGAUGGACAGAUGGAUGGAUGGAUAGAUAGAUGGACAGGUGGUUGGUGGAUAAAUGAGUGAAUGAUUAUGUUGAUAGAUAUGUGGGUAGGCUGAAUGGGUGAAUGGACUCUUGCGGUCGCACUAGUGUGGAAUUCUCGGGUGUCAAGG
# B4: ENSMUSG00000061578.1486|Ksr2 (ssRNA)
# RNA: GGGAGUUCUACAGUCCGACGAUCGCUUCGAUAUCCGCAUGCUAGGCAAGUAGAUGAAUGAAUAUGUGGGUAGAAGGGUGAGUGGGUGGAUGAAUGGAUGGAUAGGUUGGUAGGUUAAUGUAUUCGUGGAUGGGUGAAUGGAUGGAUGGAUAGAUAGAUGGGAAGGUGGAUGGACAGAUGGAUGGAUGGAUAGAUAGAUGGACAGGUGGUUGGUGGAUAAAUGAGUGAAUGAUUAUGUUGAUAGAUAUGUGGGUAGGCUGAAUGGGUGAAUGGAUAGAUCGAUGACUGGAUGGAGGGUGGGUGACUCUUGCGGUCGCACUAGUGUGGAAUUCUCGGGUGUCAAGG
# B5: ENSMUSG00000061578.1480|Ksr2 (ssRNA)
# RNA: GGGAGUUCUACAGUCCGACGAUCGCUUCGAUAUCCGCAUGCUAAAUGGAUGAAUGGAUGGGUAGGUGGGUGGAUGCAUAGGCAAGUAGAUGAAUGAAUAUGUGGGUAGAAGGGUGAGUGGGUGGAUGAAUGGAUGGAUAGGUUGGUAGGUUAAUGUAUUCGUGGAUGGGUGAAUGGAUGGAUGGAUAGAUAGAUGGGAAGGUGGAUGGACAGAUGGAUGGAUGGAUAGAUAGAUGGACAGGUGGUUGGUGGAUAAAUGAGUGAAUGAUUAUGUUGAUAGAUAUGUGGGUAGGCUGAAUGGGUGCUCUUGCGGUCGCACUAGUGUGGAAUUCUCGGGUGUCAAGG
# B6: ENSMUSG00000061578.1479|Ksr2 (ssRNA)
# RNA: GGGAGUUCUACAGUCCGACGAUCGCUUCGAUAUCCGCAUGCUAUGAAUGAAUGGAUGAAUGGAUGGGUAGGUGGGUGGAUGCAUAGGCAAGUAGAUGAAUGAAUAUGUGGGUAGAAGGGUGAGUGGGUGGAUGAAUGGAUGGAUAGGUUGGUAGGUUAAUGUAUUCGUGGAUGGGUGAAUGGAUGGAUGGAUAGAUAGAUGGGAAGGUGGAUGGACAGAUGGAUGGAUGGAUAGAUAGAUGGACAGGUGGUUGGUGGAUAAAUGAGUGAAUGAUUAUGUUGAUAGAUAUGUGGGUAGGCUGAACUCUUGCGGUCGCACUAGUGUGGAAUUCUCGGGUGUCAAGG
# B7: ENSMUSG00000061578.1483|Ksr2 (ssRNA)
# RNA: GGGAGUUCUACAGUCCGACGAUCGCUUCGAUAUCCGCAUGCUAUAGGUGGGUGGAUGCAUAGGCAAGUAGAUGAAUGAAUAUGUGGGUAGAAGGGUGAGUGGGUGGAUGAAUGGAUGGAUAGGUUGGUAGGUUAAUGUAUUCGUGGAUGGGUGAAUGGAUGGAUGGAUAGAUAGAUGGGAAGGUGGAUGGACAGAUGGAUGGAUGGAUAGAUAGAUGGACAGGUGGUUGGUGGAUAAAUGAGUGAAUGAUUAUGUUGAUAGAUAUGUGGGUAGGCUGAAUGGGUGAAUGGAUAGAUCGAUGACCUCUUGCGGUCGCACUAGUGUGGAAUUCUCGGGUGUCAAGG
# B8: ENSMUSG00000061578.1484|Ksr2 (ssRNA)
# RNA: GGGAGUUCUACAGUCCGACGAUCGCUUCGAUAUCCGCAUGCUAGGUGGAUGCAUAGGCAAGUAGAUGAAUGAAUAUGUGGGUAGAAGGGUGAGUGGGUGGAUGAAUGGAUGGAUAGGUUGGUAGGUUAAUGUAUUCGUGGAUGGGUGAAUGGAUGGAUGGAUAGAUAGAUGGGAAGGUGGAUGGACAGAUGGAUGGAUGGAUAGAUAGAUGGACAGGUGGUUGGUGGAUAAAUGAGUGAAUGAUUAUGUUGAUAGAUAUGUGGGUAGGCUGAAUGGGUGAAUGGAUAGAUCGAUGACUGGAUGCUCUUGCGGUCGCACUAGUGUGGAAUUCUCGGGUGUCAAGG
# B9: ENSMUSG00000061578.1482|Ksr2 (ssRNA)
# RNA: GGGAGUUCUACAGUCCGACGAUCGCUUCGAUAUCCGCAUGCUAGAUGGGUAGGUGGGUGGAUGCAUAGGCAAGUAGAUGAAUGAAUAUGUGGGUAGAAGGGUGAGUGGGUGGAUGAAUGGAUGGAUAGGUUGGUAGGUUAAUGUAUUCGUGGAUGGGUGAAUGGAUGGAUGGAUAGAUAGAUGGGAAGGUGGAUGGACAGAUGGAUGGAUGGAUAGAUAGAUGGACAGGUGGUUGGUGGAUAAAUGAGUGAAUGAUUAUGUUGAUAGAUAUGUGGGUAGGCUGAAUGGGUGAAUGGAUAGAUCCUCUUGCGGUCGCACUAGUGUGGAAUUCUCGGGUGUCAAGG
# B10: ENSMUSG00000028439.39|Fam219a|34:40 (ssRNA)
# RNA: GGGAGUUCUACAGUCCGACGAUCGCUUCGAUAUCCGCAUGCUACAUUGCUUCCUCCUAUGGUAGGACGUGUACCUCACACACAUCAAGGAGCCGGAGAAACCAAAACCGGGUCUGUCUCCAGCCCCGGGGCUGAGGAGGGGUGGGCACUGUUUGUUCGGUUACUUGGGGGGAACCACACCCAAGCACCCUGCCACCUCUCCUAUAGCUGCAGUCAGGGGGGCAGCACUGAAGGCCAGGAGGCCAAAUGUAAGCGUUGGGUGAAGGGAUCACAGGGCCGGAAGGUUGGCCCCAGCCAGUGAAGCCUCUUGCGGUCGCACUAGUGUGGAAUUCUCGGGUGUCAAGG
# B11: ENSMUSG00000043670.69|Diras1|133:138 (ssRNA)
# RNA: GGGAGUUCUACAGUCCGACGAUCGCUUCGAUAUCCGCAUGCUACCAUUCUAUCUGCACCCCACAACCACACACUGGAGGUUUGAUCCCUGUGGAUCUGAAAACAGGGACCUGGCUAAGGAACUGCUCAUCCCAGUCAGGCCCAGAGAGGUUACCUUGCCUCUCCAUCUCUGUCCCACACACCCCAGCCAUGCCCACUGUCCCUGUCCCUCACAUUCUAUCACUGUGACCUCUGGGGAGUGCCCAUUGACCUCAUCUUCCUUCACUAAUAUCUUAUUUCUUUCACCUGAUCCUGUCCUUUCCCCCUCUUGCGGUCGCACUAGUGUGGAAUUCUCGGGUGUCAAGG
# B12: ENSMUSG00000028439.112|Fam219a (ssRNA)
# RNA: GGGAGUUCUACAGUCCGACGAUCGCUUCGAUAUCCGCAUGCUACAAAGGGAUACUGUCUCUCCAUUAGAUAACUCCUUCCACUGUCUCCCUCCCCCGCUUUCUUACUUUCUGAGGGUUGGGAAGGUAAGAUGGGCCUUAGAGAGAAGCCAGGUUUGGGGAUGGUAUGACCUGUUCUCACCGGUCUCUAACCAGUGCAUCUGUCUCUCUGCCUCAUCCCCACACCGCCCUGCCACCCCCAGUCUUCUGUCUAUUGGUUCCAGGCUGGAAGCAAGAGAUAAGGCUGGCCUCCUGUGCCCCAUUGCCUCUUGCGGUCGCACUAGUGUGGAAUUCUCGGGUGUCAAGG
# B13: ENSMUSG00000032194.3|Kank2 (ssRNA)
# RNA: GGGAGUUCUACAGUCCGACGAUCGCUUCGAUAUCCGCAUGCUAUCAGACUACGAGAGUCCGGCUUCGUCUUCAGCCGAGGAGUGAAUACAGGGAGGAGCCAGUGAGUCCCCCAGGACCCACCAGCCACAAGCCACGCAUCAAACCGUCCCUCCUCCAUCCCUCUGUCCCAUUCUGCCUCGGCAUUCCUCAGCCCCUGAACUUCCCUGAGGGAGCCCUGACAUCUACCAGGCUCAAGCUCCUGGAAGCCUUUCCCAGCACCCUGGGUUCAAAGCCAGAAAGCCAAGCUACAUUCUCCUCCCAGUCUCUUGCGGUCGCACUAGUGUGGAAUUCUCGGGUGUCAAGG
# Molecular target: TDP-43 (Homo sapiens, UniProt Q13148 1-414)
# Sequence (Q13148 whole entry): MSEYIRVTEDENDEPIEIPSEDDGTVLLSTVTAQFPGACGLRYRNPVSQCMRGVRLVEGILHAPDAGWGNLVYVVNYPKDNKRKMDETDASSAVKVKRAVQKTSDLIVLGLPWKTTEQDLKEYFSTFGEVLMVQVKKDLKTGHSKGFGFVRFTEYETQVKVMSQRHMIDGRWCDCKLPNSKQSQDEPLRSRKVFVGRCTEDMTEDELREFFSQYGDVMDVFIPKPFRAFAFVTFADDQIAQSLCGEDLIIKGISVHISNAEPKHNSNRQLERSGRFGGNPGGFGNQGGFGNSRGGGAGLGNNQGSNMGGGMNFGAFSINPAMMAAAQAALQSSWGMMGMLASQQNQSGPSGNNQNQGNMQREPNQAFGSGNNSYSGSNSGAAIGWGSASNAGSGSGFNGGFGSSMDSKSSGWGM
# Experiment: RNA Bind-n-Seq with designed 260-mer pool; 25 mM Tris-HCl, 150 mM KCl, 3 mM MgCl2, BSA (printed 500 mg/mL), 20 units/mL SUPERase IN; pH not stated; 500 nM RNA pool, 1 h, 4 C; TDP-43 5, 50, 500 nM; high values mean tight binding
# Settings: protein: recombinant; tags: SBP (GST cleaved off with PreScission; pGEX-GST-SBP)
# Outline: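 Streptavidin beads captured recombinant SBP-tagged TDP-43 at 5, 50 or 500 nM, and the beads were incubated for 1 h at 4 °C with 500 nM of an in vitro-transcribed pool of 260-nt 3′ UTR oligos in 25 mM Tris-HCl, 150 mM KCl, 3 mM MgCl2, BSA and SUPERase IN. After washing, bound RNA was eluted with biotin, reverse transcribed, PCR-amplified and sequenced. Binding is reported as R, the mapped-read-normalized abundance of each oligo in the bound sample divided by its abundance in the input. Two independent protein batches served as duplicates.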
row,Binder,binding signal
1,B1,5.62 R (bound/input frequency ratio)
2,B2,4.77 R (bound/input frequency ratio)
3,B3,5.98 R (bound/input frequency ratio)
4,B4,5.39 R (bound/input frequency ratio)
5,B5,7.65 R (bound/input frequency ratio)
6,B6,5.48 R (bound/input frequency ratio)
7,B7,4.53 R (bound/input frequency ratio)
8,B8,6.89 R (bound/input frequency ratio)
9,B9,7 R (bound/input frequency ratio)
10,B10,1.29 R (bound/input frequency ratio)
11,B11,2.03 R (bound/input frequency ratio)
12,B12,0.71 R (bound/input frequency ratio)
13,B13,1.4 R (bound/input frequency ratio)
